# Pf growth 48h: Primary qHTS for delayed death inhibitors of the malarial parasite plastid, 48 hour incubation | P. falciparum luciferase growth in erythrocytes, 48 h | Potency, µM (series often up to 28.7 µM), inactives show top-dose activity change, negative = inhibition, hits mostly inhibitors | 5.9% of 310,000 active | AID 504832, 2011; further: on the % scale 0 is the no-effect control and ±100 the full control effect
#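 A one-generation exposure of luciferase-tagged malaria parasites in RPMI 1640/Albumax erythrocyte culture, 37 C and 5% CO2. Inhibition is inferred from decreased luminescence after adding detection reagent.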
# SARS PLpro yeast: qHTS of Yeast-based Assay for SARS-CoV PLP; S. cerevisiae expressing SARS-CoV PLpro, growth rescue; Potency, µM (highest dose often 32.9 µM), for inactives: at the highest dose activity, positive = growth rescue, hits mostly activators; 0.19% of 330,000 active; AID 485353, 2010; calls by dose curve; further: 0% is about no effect; nearly all actives have a fitted effect of over 55% in size
# NS1 function inh: qHTS Assay for Inhibitors of Influenza NS1 Protein Function; Potency, µM (titrated, usually from 46.1 µM), for inactives: top-dose activity, positive = more growth; 0.4% of 270,000 active; calls by dose curve; further: actives are rising curves; nearly all actives have a fitted effect of over 50% in size
#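 A cell-based growth assay was used: compounds that relieve NS1-induced slow growth of budding yeast raise OD600. Assay medium was yeast nitrogen base with ammonium sulphate and -URA supplement, pH 6.0, with 2% galactose.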
# HCV inh: qHTS Assay for Inhibitors of Hepatitis C Virus (HCV); Huh7.5.1 HCVcc-Cre infection, luciferase reporter, 44 h; Potency, µM (highest dose often 41.8 µM), for the others: at the top dose activity change, negative = inhibition, usual class: inhibitors; 3.4% of 340,000 active; AID 651820, 2012; further: on the % scale 0 is the no-effect control and ±100 the full control effect
#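 Cells (1,000/well) were plated 4 h before compound, then infected with HCVcc-Cre virus (~0.5 moi). After 44 h further culture, infection was read as luciferase luminescence following a 15 min substrate incubation at room temperature.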
# Pf growth 96h: Primary qHTS for delayed death inhibitors of the malarial parasite plastid, 96 hour incubation. P. falciparum luciferase reporter growth, 96 h. Potency, µM (doses to about 28.7 µM), for inactives: at the highest dose activity change, negative = inhibition, usual class: inhibitors. 6.9% of 320,000 active; further: on the % scale 0 is the no-effect control and ±100 the full control effect
#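 Infected RBCs, 2% Hct / 0.05% parasitemia final; luciferase-reporter P. falciparum; cpd 96 h, 37 C, 5% CO2; luciferase detection reagent; luminescence.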
# AMA1 RON2 block: qHTS for Inhibitors of AMA1-RON; Towards Development of Antimalarial Drug Lead: Primary Screen; 0.2% of 360,000 active; Potency, µM (titrated, usually from 58.2 µM), without a hit: at the highest dose activity change, negative = inhibition, hits mostly inhibitors; AlphaScreen AMA1-biotinylated RON2 peptide binding; Plasmodium falciparum AMA1 (3D7) - RON2 peptide interaction;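 further: 0% = vehicle wells and -100% = peptide control; nearly all actives have a fitted effect of over 45% in size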
#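 AMA1 (3D7) with his tag at 25 nM final met compounds first, then biotinylated RON2 peptide at 25 nM; detection used donor plus acceptor beads, 10 µg/mL apiece, read by AlphaScreen after 30 min at room temperature.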
# Numbers without * were called inactive; ? = inconclusive; / = not tested or not shown; [ ] = remark or other dose. Hits are enriched below; roughly 12% of the tested compounds scored in any of these assays. Unless noted, the call rests on the fitted dose curve; in most records, active means well fitted curve in the direction sought with a large enough effect; inconclusive means small, poorly fitted or top-dose-only effect, or another doubt; inactive means no such curve, though single readings can be large; an effect the other way counts as inactive or inconclusive. Potency means the concentration at half of the fitted maximal effect.
SMILES,Pf growth 48h,SARS PLpro yeast,NS1 function inh,HCV inh,Pf growth 96h,AMA1 RON2 block
Cc1ccc(-n2nc3c(=O)n(CCCC(=O)NCC(C)c4ccccc4)nc(C)c3c2C)cc1 (stereo not given),?,3.9%,2.8%,22.4µM*,6.5%,-4.9%
Cc1ccc(NC(=S)N2CCN(S(=O)(=O)c3ccccc3)CC2)cc1,-1.1%,-1.9%,3.4%,12.8%,?,-11.0%
COC(=O)c1ccc(Cn2cnc3ccccc3c2=O)cc1,3.9%,8.9%,-6.0%,1.9%,?,-11.4%
CCCCNC(=O)C[C@@H]1C[C@@]2(C(=O)OC)CCCCC=C2N(Cc2ccc(Cl)cc2Cl)C1=O,/,/,/,/,/,-2.7%
Cc1cc(C)cc(N/C(N)=N/c2nc(C)cc(C)n2)c1,13.1µM*,20.4%,-4.1%,-65.9%,4.15µM*,3.1%
N#CCN(CC#N)C(=O)C1c2ccccc2Oc2ccccc21,-5.1%,-3.4%,7.4%,12.1%,2.94µM*,1.2%
CN(NC1CC(=O)N(c2ccccc2)C1=O)c1ccccc1 (stereo not given),20.8%,-5.7%,-0.4%,8.9%,?,7.4%
Cc1ccc(NC2CCCN(C(=O)c3cc4ncccn4n3)C2)cc1C (stereo not given),-0.5%,-4.4%,4.4%,12.0%,?,-11.7%
Cc1nc2ccc([N+](=O)[O-])cc2c(=O)n1Cc1ccc(Br)cc1,4.2%,-8.6%,6.4%,?,3.29µM*,-6.3%
Fc1ccc(C(c2nnnn2C2CCCCC2)N2CCCC2)cc1 (stereo not given),13.1µM*,0.7%,6.6%,23.7%,-32.8%,-17.3%
COc1ccccc1C1CC(c2ccc(Cl)cc2)Nc2ncnn21 (stereo not given),13.1µM*,1.0%,-14.7%,9.2%,-1.3%,-3.0%
CC(=O)C1=C(c2ccc(Br)cc2)C(=O)c2ccccc2C1=O,?,-97.0%,-34.4%,?,?,15.8µM*
CO[C@@H]1/C=C\O[C@@]2(C)Oc3c(C)c(O)c4c(c3C2=O)C(=N[C@H]2CC[C@H](O)O[C@@H]2C)C=C(NC(=O)/C(C)=C\C(=O)[C@@H]2C[C@@H]2[C@@H](O)[C@H](C)[C@@H](O)[C@H](C)[C@H](OC(C)=O)[C@@H]1C)C4=O,/,/,3.8%,/,/,/
CC(C)CNc1c2c(nc3ccccc13)CCC2,10.4µM*,15.2%,-6.6%,?,?,-1.1%
CCOC(=O)NC(=O)C(/C=N/c1sccc1C(=O)OC)=C(\C)O,2.3%,1.7%,3.2%,0.562µM*,19.4%,7.2%
CCOC(=O)c1c(NC(=O)CSc2nc3ccccc3[nH]2)sc2c1CC(C)(C)NC2(C)C,10.4µM*,5.3%,/,?,7.38µM*,2.0%
O=C(NCC(c1cccs1)N1CCOCC1)c1cc(S(=O)(=O)N2CCOCC2)ccc1Cl (stereo not given),/,/,/,6.0%,/,-1.2%
COC(=O)CCC(=O)c1oc2ccccc2c1NC(=O)CCCN1C(=O)c2ccccc2C1=O,30.2%,3.2%,6.5%,-6.4%,9.28µM*,7.6%
c1ccc2c(C[C@@H]3CNCCN3CC3CCCCC3)cccc2c1,?,10.9%,/,?,11.7µM*,-1.2%
Cc1ccc(C)c(N2CCN(S(=O)(=O)c3ccc4c(c3)NC(=O)CC(=O)N4)CC2)c1,3.3%,6.1%,2.5%,24.7%,-12.4%,5.1%
Cc1ccccc1OCC(=O)NCCNC(=O)c1ccccn1,-8.2%,-2.0%,6.7%,18.4%,-0.3%,-21.6%
Cn1cnc(C(=O)NC2CCN(C(=O)OC(C)(C)C)CC2)c1C(=O)NC1CCN(C(=O)OC(C)(C)C)CC1,/,-2.7%,/,0.2%,/,-0.3%
CCN(CC)c1ccc(NC(=O)CNCc2ccccc2Cl)c(C)c1,2.4%[0.00184 µM],0.6%,-0.2%,-29.1%,?,?
Cc1ccc(C)c2sc(NC(=O)C3CC3)nc12,7.0%,-4.1%,-29.3%,?,57.8%,-7.7%
O=C(/C=C/c1ccccc1)Oc1cccc2cccnc12,4.65µM*,-5.6%,-54.7%,-29.7%,3.7µM*,84.0%
SMILES,Pf growth 48h,SARS PLpro yeast,NS1 function inh,HCV inh,Pf growth 96h,AMA1 RON2 block
COc1cc2c(cc1NC(=O)C(C)OC(=O)C1CC(=O)N(Cc3ccco3)C1)oc1ccccc12 (stereo not given),/,-1.0%,-112.5%,14.1µM*,123.4%,-13.7%
NNC(=O)COc1ccc(-c2nccc(-c3ccc(F)cc3)n2)cc1,?,-2.1%,?,-28.4%,11.7µM*,73.8%
Cc1nnc(N2C(=O)C(=O)/C(=C(/O)c3ccc4c(c3)OCCO4)C2c2ccc([N+](=O)[O-])cc2)s1 (stereo not given),-5.0%,-3.3%,?,/,?,/
Cc1cc(C)c(NC(=S)NC(NC(=O)c2ccccc2)C(Cl)(Cl)Cl)c(C)c1 (stereo not given),3.29µM*,2.8%,0.6%,-32.2%,-7.7%,6.2%
CCc1nc2sc3c(c2c(=O)n1NC(=O)CCl)CCCC3,10.7%,10µM*,-6.2%,?,/,8.2%
Cc1cccc(OCc2nnc(SCC(=O)N(C)C3CCCCC3)o2)c1,?,-1.8%,/,21.5%,-11.8%,15.5%
O=C(O)c1ccccc1NS(=O)(=O)c1ccc2c3c(cccc13)C(=O)N2,13.0%,4.1%,4.6%,10.3%,1.0%,0.4%
NC(=O)c1ccc(NC(=O)c2cc(S(=O)(=O)N3CCCCC3)ccc2N2CCOCC2)cc1,?,-9.0%,/,0.7%,?,2.2%
CCOC(=O)CSc1nc2c(c(=O)n1-c1ccc(OCC)cc1)SCC2,-16.1%,1.6%,9.0%,0.3%,/,31.4%
COc1ccc(C(CNC(=O)c2cccc(S(=O)(=O)Nc3cccc(C)c3)c2)N2CCOCC2)cc1 (stereo not given),?,0.4%,/,1.1%,?,-25.9%
CCOc1ccc(S(=O)(=O)N2CCN(Cc3ccco3)CC2)cc1,?,-4.4%,2.3%,-17.5%,?,6.0%
Clc1ccc(-n2nnnc2-c2cnc3ccc(Cl)cc3c2-c2ccccc2)cc1,13.1µM*,1.4%,-21.7%,?,11.7µM*,-0.4%
O=C(CC(C(=O)NCc1ccccc1)c1nc2ccccc2c(=O)[nH]1)NCc1ccccc1 (stereo not given),?,0.1%,4.0%,4.5%,11.7%,0.0%
CN1CCc2c(sc(NC(=O)c3ccco3)c2C(N)=O)C1,?,1.2%,10.3%,/,?,-20.5%
Cc1ccc(NC(=S)NC(C)CCc2ccccc2)cc1C (stereo not given),?,-52.0%,-34.7%,?,?,-13.2%
COc1ccc(Br)cc1CN1CCC(N2CCCC2)CC1,9.28µM*,2.8%,5.0%,?,?,?
CCCCCCc1c(C)c2ccc(OCC(=O)N[C@@H](Cc3ccccc3)C(=O)O)cc2oc1=O,-6.4%,-9.6%,2.5%,?,-25.7%,-1.3%
Cc1c([C@@H](C)C2NC[C@H](C)C[C@@H]2O)ccc2c1C[C@@H]1[C@H]2CC=C2C[C@@H](O)CC[C@@]21C (stereo not given in full),/,/,-3.3%,/,/,/
